The source made the active and inactive calls. Calls come from the whole dose curve; as a rule, active = well fitted activation curve with a large enough effect; inconclusive = small, poorly fitted or top-dose-only effect; inactive = no such curve, though single readings can be large or run the other way.
Biological target: Cytochrome P450 3A4 (Homo sapiens) (UniProt P08684)
Assay: qHTS Assay for Activators of Cytochrome P450 3A4 (AID 885); note: nearly all actives have a fitted effect of over 65% in size
Conditions: recombinant CYP3A4, Luciferin-PPXE luminescence, 60 min; series mostly up to 57.1 µM; activity change, positive = activation: at the top concentration
Procedure, shortened: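 Steps: enzyme/substrate mix dispensed; compound added, 10 min RT; NADPH regeneration solution added, 60 min RT; luciferin detection buffer stops reaction; 20 min later luminescence measured.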

Cytochrome P450 3A4 (Homo sapiens), sequence (P08684 whole entry, looked up): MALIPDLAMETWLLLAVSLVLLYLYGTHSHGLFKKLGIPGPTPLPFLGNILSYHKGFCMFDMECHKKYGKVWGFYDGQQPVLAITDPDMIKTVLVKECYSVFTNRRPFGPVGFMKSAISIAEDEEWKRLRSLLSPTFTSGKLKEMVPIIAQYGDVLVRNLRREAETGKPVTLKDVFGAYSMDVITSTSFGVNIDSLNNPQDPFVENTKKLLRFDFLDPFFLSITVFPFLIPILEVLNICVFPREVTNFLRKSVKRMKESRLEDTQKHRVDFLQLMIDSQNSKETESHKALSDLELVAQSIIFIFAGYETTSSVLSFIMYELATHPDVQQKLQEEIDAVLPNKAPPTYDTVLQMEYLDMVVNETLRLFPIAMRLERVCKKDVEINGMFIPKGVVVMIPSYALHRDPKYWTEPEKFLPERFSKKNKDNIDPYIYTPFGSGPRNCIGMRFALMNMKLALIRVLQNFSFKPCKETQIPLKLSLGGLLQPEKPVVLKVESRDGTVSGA

Activity change, positive = activation, inactive:
CC(=O)N1C2(C=CC1(C)C(=O)NCc1ccccn1)CCCCC2 (centres undefined) -82%
COC(=O)c1ccc(C(NC(=O)OCc2ccccc2)/C(I)=C/[C@@H](C)C(=O)Nc2ccccc2)cc1 (some centres undefined) -79.1%
COC(=O)c1ccc(C(NC(=O)OCc2ccccc2)/C(F)=C/[C@@H](C)C(=O)N[C@@H](CO)Cc2ccccc2)cc1 (some centres undefined) -101%
CCCCCCN(C(=O)CCCCCN1C(=O)NC(c2ccccc2-c2ccccc2)C(C(=O)OCc2ccccc2)=C1C)C(C(=O)NCCCC)c1ccc(OCC(=O)OC)c(C(=O)OC)c1 (centres undefined) -94.9%
CCCCCCN(C(=O)CCCCCN1C(=O)NC(c2cccc([N+](=O)[O-])c2)C(C(=O)OCc2ccccc2)=C1C)C(C(=O)NCCCC)c1ccc(OCC(=O)OC)c(C(=O)OC)c1 (centres undefined) -96.9%
COC(=O)c1ccc(C(NC(=O)OCc2ccccc2)/C(=C/[C@@H](C)C(=O)Nc2ccccc2)c2cccnc2)cc1 (some centres undefined) -95%
COC(=O)c1ccc(C(NC(=O)OCc2ccccc2)/C(C)=C/[C@@H](C)C(=O)Nc2ccc(OC)cc2)cc1 (some centres undefined) -94.7%
CCCCCCN(C(=O)CCCCCN1C(=O)NC(c2ccc([N+](=O)[O-])cc2)C(C(=O)OCc2ccccc2)=C1C)C(C(=O)NCCCC)c1ccc(OCC(=O)OC)c(C(=O)OC)c1 (centres undefined) -98.2%
COC(=O)c1ccc(C(NC(=O)OCc2ccccc2)/C(F)=C/[C@@H](C)C(=O)NCCc2c[nH]c3ccc(OC)cc23)cc1 (some centres undefined) -96.9%
